This note sets out measurements from PubChem BioAssay.

One test addresses Albumin (Bos taurus) (UniProt P02769). The test is described as follows: compounds binding labelled BSA control protein – biochemical, small-molecule microarray, Alexa647 label, 635/667 nm fluorescence, artefact control for SMM control protein annotation, profiling panel (AID 1118).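 Also: score merges 667 nm emission intensity and signal-to-noise per printed compound spot.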 The conditions noted are these: BSA-A647 binding, fluorescence 635 nm, higher = more signal.
The nature of test [1]: probe aXIP binding to arrayed compounds – biochemical, NeuroSMM set, 635/667 nm fluorescence, primary screen (AID 1119).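 Also: probe is the protein aXip251-270 applied at 1 µg/mL to compound-printed slides; binding of probe to printed compounds measured as 667 nm fluorescence plus signal to noise.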 The conditions noted are these: small-molecule microarray; higher = more signal, called active from +8 up or from −8 down unless noted.
A short description of test [2]: probe aNOTCH3 binding on compound microarray – biochemical, small-molecule microarray, 635/667 nm fluorescence, primary screen (AID 1120).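 Also: probe is a biotin-tagged antibody raised against NOTCH3 rather than NOTCH3 protein; score merges spot fluorescence near 667 nm with spot signal to noise.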 The conditions noted are these: higher = more signal; small-molecule microarray, probe aNOTCH3, fluorescence unless noted.
Test [3] in a line: probe aNOTCH2 binding on compound microarray – biochemical, small-molecule microarray, 635/667 nm fluorescence, primary screen (AID 1121).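 Also: score merges feature fluorescence read at 667 nm with its signal to noise.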 The conditions noted are these: higher = more signal; small-molecule microarray, probe aNOTCH2, fluorescence unless noted.
In test [4] the target is Carbonic anhydrase 2 (Homo sapiens) (UniProt P00918). The experiment in a line: compounds binding carbonic anhydrase 2 – biochemical, small-molecule microarray, Alexa647-labelled CAII, profiling panel (AID 1122). The conditions noted are these: CAII-A647 binding fluorescence, higher = more signal.
A short description of test [5]: COS7 lysate on small-molecule microarray, probe aHis, 635 nm (AID 1123).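 Also: z-score combines 667nm fluorescence intensity with signal-to-noise per printed compound spot.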 The conditions noted are these: higher = more signal; small-molecule microarray, COS7 cell lysate, probe aHis, fluorescence unless noted.
The nature of test [6]: probe aLAP1 signal on lysate-treated microarray – cell lysate, small-molecule microarray, COS7 lysate, primary screen (AID 1124).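 Also: lysate comes from COS7 cells expressing LAP1 and is applied at 0.3 µg/mL; score merges spot fluorescence near 667 nm with signal-to-noise over triplicate slides.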 The conditions noted are these: higher = more signal; small-molecule microarray, COS7 cell lysate, probe aLAP1, fluorescence unless noted.
The subject of the next test is Sam68 (KHDRBS1). The test is described as follows: compounds binding KHDRBS1 protein – biochemical, small-molecule microarray, 635 nm fluorescence, primary screen (AID 1125).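 Also: score merges 667 nm channel intensity with signal to noise over triplicate slides.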 The conditions noted are these: higher = more signal.
Test [7] deals with Chordin-like protein 2 (CHRDL2). The experiment in a line: compounds binding chordin-like 2 – biochemical, small-molecule microarray, 635 nm fluorescence, primary screen (AID 1126).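 Also: printed compound slides probed with Chrdl2 protein at 4 µg/mL for 1 h at 4 C; score merges 667 nm emission intensity with signal to noise over three replicate slides.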 The conditions noted are these: fluorescence 635 nm, higher = more signal.
The target of test [8] is Concanavalin-A (Canavalia ensiformis) (UniProt P02866). The experiment in a line: compounds binding concanavalin A lectin – biochemical, small-molecule microarray, Alexa647 label, 635 nm, artefact control for SMM control protein annotation, primary screen (AID 1127).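 Also: z combines 667 nm emission intensity with signal-to-noise across three replicate slides.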 The conditions noted are these: ConA-A647 binding fluorescence, higher = more signal.
Concanavalin-A (Canavalia ensiformis), sequence (P02866 whole entry, looked up): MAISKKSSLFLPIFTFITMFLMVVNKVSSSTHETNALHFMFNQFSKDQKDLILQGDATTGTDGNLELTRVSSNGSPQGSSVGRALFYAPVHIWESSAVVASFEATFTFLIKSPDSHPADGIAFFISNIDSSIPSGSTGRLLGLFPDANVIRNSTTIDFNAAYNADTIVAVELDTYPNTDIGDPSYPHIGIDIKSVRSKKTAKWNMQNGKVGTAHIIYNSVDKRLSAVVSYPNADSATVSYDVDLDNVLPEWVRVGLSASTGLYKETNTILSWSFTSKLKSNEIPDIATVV
The nature of test [9]: compounds binding Alexa647 anti-His antibody – biochemical, small-molecule microarray, 635 nm fluorescence, artefact control for SMM control protein annotation, primary screen (AID 1128).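 Also: score merges feature fluorescence with signal-to-noise for each printed compound spot.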 The conditions noted are these: higher = more signal.
For test [10], the system named is Human papillomavirus type 1a E7 protein (residues 1-88). The test is described as follows: HPV1a E7 small-molecule binders, primary screen, biochemical, small-molecule microarray, residues 1-88, 635 nm (AID 1129). The conditions noted are these: small-molecule microarray binding, fluorescence 635 nm; higher = more signal.
Test [11] deals with Focal adhesion kinase 1 (Homo sapiens) (UniProt Q05397). The test is described as follows: PTK2 protein binding on printed compound slides – biochemical, small-molecule microarray, 635/667 nm fluorescence, BSA, DTT, primary screen (AID 1130).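 Also: composite of spot emission at 667 nm and signal to noise over triplicate slides.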 The conditions noted are these: 635 nm fluorescence, higher = more signal.
Focal adhesion kinase 1 (Homo sapiens), sequence (Q05397 whole entry, looked up): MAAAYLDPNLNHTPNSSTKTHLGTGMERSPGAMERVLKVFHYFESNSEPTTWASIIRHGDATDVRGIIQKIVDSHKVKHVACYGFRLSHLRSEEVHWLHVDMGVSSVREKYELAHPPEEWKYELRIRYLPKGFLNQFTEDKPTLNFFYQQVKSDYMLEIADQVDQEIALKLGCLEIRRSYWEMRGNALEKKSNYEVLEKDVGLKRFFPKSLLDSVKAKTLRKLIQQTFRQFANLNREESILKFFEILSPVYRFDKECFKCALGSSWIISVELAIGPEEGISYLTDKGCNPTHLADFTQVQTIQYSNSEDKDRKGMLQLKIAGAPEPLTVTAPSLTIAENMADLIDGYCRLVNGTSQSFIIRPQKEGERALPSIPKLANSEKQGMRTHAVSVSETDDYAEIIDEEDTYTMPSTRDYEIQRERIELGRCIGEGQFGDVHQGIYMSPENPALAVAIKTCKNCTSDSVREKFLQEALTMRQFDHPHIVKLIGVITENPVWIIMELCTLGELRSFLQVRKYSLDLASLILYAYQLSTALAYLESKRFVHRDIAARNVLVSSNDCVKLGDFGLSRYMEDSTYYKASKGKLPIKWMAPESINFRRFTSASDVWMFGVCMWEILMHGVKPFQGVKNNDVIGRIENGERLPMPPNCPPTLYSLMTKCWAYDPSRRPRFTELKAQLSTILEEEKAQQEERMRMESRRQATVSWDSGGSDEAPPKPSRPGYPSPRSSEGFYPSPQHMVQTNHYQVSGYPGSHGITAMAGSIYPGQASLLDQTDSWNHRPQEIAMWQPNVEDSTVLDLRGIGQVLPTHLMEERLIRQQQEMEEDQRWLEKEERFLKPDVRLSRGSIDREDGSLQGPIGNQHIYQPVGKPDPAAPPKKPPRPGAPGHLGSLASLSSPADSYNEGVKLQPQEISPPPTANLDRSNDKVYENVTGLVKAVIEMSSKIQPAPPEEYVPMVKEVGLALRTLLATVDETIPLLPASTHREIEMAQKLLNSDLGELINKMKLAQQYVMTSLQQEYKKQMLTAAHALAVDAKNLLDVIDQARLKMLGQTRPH
The test system of test [12] is Fibrinogen (Alexa647-labelled). The test is described as follows: Alexa647-fibrinogen binding to printed small molecules – biochemical, small-molecule microarray, 635/667 nm fluorescence, artefact control for SMM control-protein annotation, profiling panel (AID 1131).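 Also: z-score merges 667 nm fluorescence with per-spot signal-to-noise over triplicate slides.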 The conditions noted are these: fibrinogen-A647 binding fluorescence, higher = more signal.
Test [13] addresses Follistatin (Homo sapiens) (UniProt P19883). The test is described as follows: FST protein binding to printed compounds – biochemical, small-molecule microarray, 635/667 nm fluorescence, primary screen (AID 1132). The conditions noted are these: 635 nm fluorescence, higher = more signal.
Test [14] addresses Fibroblast growth factor 2 (Homo sapiens) (UniProt P09038). The test is described as follows: basic fibroblast growth factor binding to printed compounds – biochemical, small-molecule microarray, 635/667 nm fluorescence, primary screen (AID 1133). The conditions noted are these: FGF2, fluorescence 635/667, higher = more signal.
Test [15] is described as follows: JC-1 mitochondrial potential readout, lung cancer cells – cell-based, A549, JC-1 fluorescence, basal, 24 h, 100 nL, profiling panel (AID 1138).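 Also: A549 lung adenocarcinoma cells under basal conditions with no added stimulus; test concentration not given here.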 The conditions noted are these: higher = more signal.
For a further test, the system named is Lefty1. The experiment in a line: Lefty1 protein binding to printed compounds – biochemical, small-molecule microarray, 635/667 nm fluorescence, primary screen (AID 1139). The conditions noted are these: fluorescence 635/667, higher = more signal.
Test [16] deals with wheat germ agglutinin (Triticum aestivum), Alexa647-labelled. The test is described as follows: Alexa647-WGA lectin binding to printed small molecules – biochemical, small-molecule microarray, 635/667 nm fluorescence, artefact control for SMM control-protein annotation, profiling panel (AID 1140).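 Also: score merges 667 nm feature emission with signal to noise over triplicate slides.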 The conditions noted are these: WGA-A647 binding, 635 nm fluorescence, higher = more signal.

Test [17] concerns the target Luciferin 4-monooxygenase (Photinus pyralis) (UniProt P08659). The experiment in a line: inhibition of purified Photinus pyralis luciferase – biochemical, luminescence, purified enzyme, 2006 set, primary screen (AID 1141).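 Also: cell-free assay with purified firefly luciferase at 100 ng per well in PBS; test concentration not given here.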 The conditions noted are these: purified firefly luciferase, SteadyGlo luminescence, 30 min; higher = more signal, called active from +8 up or from −8 down unless noted.

Molecules are shown by their SMILES. Calls of active or inactive are those of the source.

Fibroblast growth factor 2 (Homo sapiens), sequence (P09038 whole entry, looked up): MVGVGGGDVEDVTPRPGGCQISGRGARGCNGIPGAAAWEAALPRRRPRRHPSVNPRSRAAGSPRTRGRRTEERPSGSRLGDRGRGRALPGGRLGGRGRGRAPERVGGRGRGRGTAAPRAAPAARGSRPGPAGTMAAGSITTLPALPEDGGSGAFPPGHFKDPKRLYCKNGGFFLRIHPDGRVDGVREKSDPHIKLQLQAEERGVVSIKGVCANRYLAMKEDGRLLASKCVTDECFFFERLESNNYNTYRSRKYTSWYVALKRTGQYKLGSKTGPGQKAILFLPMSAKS
Albumin (Bos taurus), sequence (P02769 whole entry, looked up): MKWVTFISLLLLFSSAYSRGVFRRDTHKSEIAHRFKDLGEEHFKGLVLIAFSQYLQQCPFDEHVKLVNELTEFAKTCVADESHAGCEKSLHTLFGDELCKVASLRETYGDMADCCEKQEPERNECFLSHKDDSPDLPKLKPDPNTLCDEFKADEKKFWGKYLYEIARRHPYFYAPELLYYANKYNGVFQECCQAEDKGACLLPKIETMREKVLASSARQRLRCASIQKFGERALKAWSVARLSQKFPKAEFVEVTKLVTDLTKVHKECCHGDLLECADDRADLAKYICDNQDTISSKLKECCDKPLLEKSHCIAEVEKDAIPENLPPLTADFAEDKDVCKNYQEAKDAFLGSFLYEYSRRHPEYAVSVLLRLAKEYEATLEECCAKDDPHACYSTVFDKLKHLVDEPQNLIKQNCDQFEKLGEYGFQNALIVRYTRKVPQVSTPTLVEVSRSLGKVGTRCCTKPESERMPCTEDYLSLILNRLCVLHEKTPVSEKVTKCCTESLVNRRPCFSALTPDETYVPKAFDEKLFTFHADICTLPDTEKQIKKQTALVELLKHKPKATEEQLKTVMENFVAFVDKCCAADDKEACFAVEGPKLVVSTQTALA
Follistatin (Homo sapiens), sequence (P19883 whole entry, looked up): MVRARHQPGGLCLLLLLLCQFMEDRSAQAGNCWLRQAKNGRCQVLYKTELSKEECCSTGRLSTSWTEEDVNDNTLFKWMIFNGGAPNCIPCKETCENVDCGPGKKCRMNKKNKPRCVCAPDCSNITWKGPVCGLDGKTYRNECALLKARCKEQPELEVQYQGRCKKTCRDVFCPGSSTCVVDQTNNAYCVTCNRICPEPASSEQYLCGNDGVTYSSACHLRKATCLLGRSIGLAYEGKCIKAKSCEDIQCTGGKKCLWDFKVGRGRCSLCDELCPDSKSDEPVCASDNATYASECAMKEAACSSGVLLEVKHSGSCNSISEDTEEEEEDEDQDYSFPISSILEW
Luciferin 4-monooxygenase (Photinus pyralis), sequence (P08659 whole entry, looked up): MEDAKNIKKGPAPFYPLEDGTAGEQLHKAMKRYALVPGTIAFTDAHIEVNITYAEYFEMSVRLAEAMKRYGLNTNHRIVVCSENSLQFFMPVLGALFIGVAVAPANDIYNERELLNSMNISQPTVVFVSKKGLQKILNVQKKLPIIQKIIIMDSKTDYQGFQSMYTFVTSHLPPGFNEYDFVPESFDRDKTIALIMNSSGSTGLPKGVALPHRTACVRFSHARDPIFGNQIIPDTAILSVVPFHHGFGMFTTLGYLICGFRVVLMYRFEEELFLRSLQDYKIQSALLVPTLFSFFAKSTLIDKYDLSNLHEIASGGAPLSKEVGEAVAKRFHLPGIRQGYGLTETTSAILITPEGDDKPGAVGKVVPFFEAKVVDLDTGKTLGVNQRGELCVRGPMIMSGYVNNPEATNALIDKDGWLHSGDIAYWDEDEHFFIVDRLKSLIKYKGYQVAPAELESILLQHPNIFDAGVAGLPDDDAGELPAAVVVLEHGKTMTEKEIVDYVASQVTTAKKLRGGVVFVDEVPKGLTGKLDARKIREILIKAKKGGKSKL

Turning to `CCCC=C(CCC)[C@@H](NP(=O)(c1ccccc1)c1ccccc1)c1ccccc1`, the composite z-score with Albumin (Bos taurus) was 0.377; in [2] it was 0.0873; in test [3] it was -0.053; in test [4] it was -0.0222; in test [5] it was 0.122; in test [6], -0.264. Further, the composite z-score with Sam68 (KHDRBS1) was 0.986; in [7] it was -0.141; in test [8], 1.07; in test [9] it was 0.0583; in test [10] it was 1.03; in test [11], 0.206. Also, the composite z-score was 0.819 in test [12]; 0.139 in test [13]; 0.407 in test [14]; 0.169 with Lefty1; 0.207 in test [16]. In test [1], the composite Z-score was 0.655 (inactive). In addition, the z-score was 1.23 in test [15] and 1.19 (inactive) in test [17].
Turning to `COC(=O)[C@H]1[C@H](c2ccccc2)C(=O)[C@]2(O)c3ccccc3O[C@@]12c1ccccc1`, the composite z-score with Albumin (Bos taurus) is 0.394; in test [2], 0.0833; in test [3] it was -0.199; in test [4], -0.132; in test [5], 0.0246; in [6], -0.0474. In addition, the composite z-score in the test with Sam68 (KHDRBS1) is 0.198; in test [7], 0.263; in [8], 0.711; in test [9] it was -0.179; in test [10], 0.382; in test [11] it was 0.227. Also, the composite z-score in test [12] came out at 0.826; in test [13], 0.402; in test [14], 0.186; with Lefty1, 0.266; in test [16] it was 0.167. Besides, the composite Z-score in test [1] is 0.311 (inactive). The z-score was 0.866 in test [15] and -1.9 (inactive) in [17].
`O=P(c1ccccc1)(c1ccccc1)N1CC2(CC2)CC(O)(c2ccccc2)C1` (stereo not given): the composite z-score with Albumin (Bos taurus) was determined as 0.498; in test [2], 0.392; in test [3], 0.193; in [4], 0.835; in test [5], 3.3; in test [6] it was 1.19. Moreover, the composite z-score in the test with Sam68 (KHDRBS1) is 0.584; in test [7] it was -0.31; in [8] it was 0.462; in test [9], 1.11; in [10], 0.805; in test [11], 1.26. Further, the composite z-score is 0.77 in [12]; -0.541 in [13]; -0.955 in test [14]; -1.17 in the test with Lefty1; 0.546 in test [16]. Moreover, the composite Z-score in [1] is 0.284 (inactive). Moreover, the z-score in test [15] was 0.542; in [17], 2.44 (inactive).
For the compound `CN1CCC(c2ccc(CO)cc2)=CC1C1CC1` (stereo not given), the composite z-score with Albumin (Bos taurus) is -1.02; in test [2] it was 0.0357; in [3], -0.192; in test [4], -0.0046; in [5], -0.106; in test [6], -0.334. Besides, the composite z-score in the test with Sam68 (KHDRBS1) was -0.172; in test [7], 0.0276; in [8], 0.28; in test [9] it was -0.192; in [10] it was -0.855; in [11] it was 0.363. Also, the composite z-score in test [12] is -0.0825; in [13], 0.231; in test [14], 0.0573; in the test on Lefty1, 0.85; in test [16] it was -0.0579. For the same compound, in test [1], the composite Z-score is -0.557 (inactive). The z-score is 0.319 in [15] and -0.866 (inactive) in test [17].
For the compound `COC(=O)[C@@]1(Cc2ccc(F)cc2)[C@H]2c3cc(C(=O)N(C)C)[nH]c3C[C@H]2CN1C(=O)c1ccccc1`, the composite z-score with Albumin (Bos taurus) was 0.659; in test [2] it was -0.0414 [setting not given]; in test [3] it was -0.0763 [setting not given]; in test [4] it was 0.777; in test [5], 0.694 [setting not given]; in test [6] it was 0.18 [setting not given]. Moreover, the composite z-score is 0.361 in the test with Sam68 (KHDRBS1); -0.268 in test [7]; 0.419 in [8]; 1.8 in [9]; 0.733 in [10]; 0.745 in test [11]. Moreover, the composite z-score in test [12] was 0.817; in [13], -0.252; in [14] it was -0.0573; with Lefty1, -0.855; in test [16], 0.186. Further, the composite Z-score in [1] was 0.495 [setting not given] (inactive). The z-score in test [15] is 0.843; in test [17], -0.0137 [setting not given] (inactive).
